In PubChem BioAssay (Tox21):
Results filed as inconclusive are left out. A call without a number means that no potency is given here. Activity calls are given as the source filed them. Unless noted, calls follow the shape of the dose curve; as a rule, active = well fitted curve in the direction sought with a large enough effect in the repeat runs; inconclusive = weak or mixed curves; inactive = no such curve, though single readings can be large; an effect the other way counts as inactive or inconclusive.

Tests used:
[1] = A CellTox Green Cytotoxicity Assay to monitor cytotoxicity in HEK293 cells - 32 hour (AID 1224881); also: nearly all actives have a fitted effect of over 40% in size; also: potency is read from the fitted curve at half-maximal effect
Summary of the method: (§1)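 Fluorescence intensity, read at 0, 8, 16, 24, 32 and 40 h of compound treatment, reflected dye binding to DNA of dead HEK293 cells; compounds (23 nL, DMSO) were added 5 h after plating cells with reagent.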

[2] = A CellTox Green Cytotoxicity Assay to monitor cytotoxicity in HepG2 cells - 0 hour (AID 1224882); also: nearly all actives have a fitted effect of over 35% in size; also: potency is read from the fitted curve at half-maximal effect
Summary of the method: (§2)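 Using 1536-well format, dye-containing HepG2 suspension was seeded, allowed 5 h at 37 C/5% CO2, dosed by pintool with compounds, positive and negative controls, and imaged for fluorescence across 40 h.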

[3] = A CellTox Green Cytotoxicity Assay to monitor cytotoxicity in HepG2 cells - 32 hour (AID 1224883); also: nearly all actives have a fitted effect of over 50% in size; also: potency is read from the fitted curve at half-maximal effect
Summary of the method: as §2

[4] = A CellTox Green Cytotoxicity Assay to monitor cytotoxicity in HEK293 cells - 8 hour (AID 1224884); also: nearly all actives have a fitted effect of over 35% in size; also: potency is read from the fitted curve at half-maximal effect
Summary of the method: as §1

[5] = qHTS RealTime-Glo MT Cell Viability Assay in HepG2 cells - 16 hour (AID 1224885); also: nearly all actives have a fitted effect of over 50% in size
Summary of the method: (§3)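 Tox21 10K library screened in qHTS format on HepG2 cells carrying RealTime-Glo reagents. Compounds were added after a 5 h preincubation, and the luminescent signal from continuous culture was measured repeatedly during 40 h treatment.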

[6] = qHTS RealTime-Glo MT Cell Viability Assay in HEK293 cells - 24 hour (AID 1224886); also: top concentration of the series differs between compounds; nearly all actives have a fitted effect of over 50% in size
Summary of the method: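 Luminescence generated by NanoLuc from substrate produced by living HEK293 cells served as the viability signal. Each value reflects the reading at its stated time point during continuous 40 h compound exposure at 37 C.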

[7] = qHTS RealTime-Glo MT Cell Viability Assay in HEK293 cells - 8 hour (AID 1224887); also: top concentration of the series differs between compounds; nearly all actives have a fitted effect of over 50% in size
Summary of the method: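 Viable HEK293 cells reduce a cell-permeant prosubstrate; the product diffuses out and is consumed by NanoLuc in the medium to give light. Compounds went in after a 5 h incubation and plates were read over the treatment course.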

[8] = A CellTox Green Cytotoxicity Assay to monitor cytotoxicity in HEK293 cells - 16 hour (AID 1224888); also: nearly all actives have a fitted effect of over 35% in size; also: potency is read from the fitted curve at half-maximal effect
Summary of the method: as §1

[9] = qHTS RealTime-Glo MT Cell Viability Assay in HepG2 cells - 0 hour (AID 1224889); also: nearly all actives have a fitted effect of over 50% in size
Summary of the method: as §3

[10] = A CellTox Green Cytotoxicity Assay to monitor cytotoxicity in HepG2 cells - 8 hour (AID 1224890); also: nearly all actives have a fitted effect of over 45% in size; also: potency is read from the fitted curve at half-maximal effect
Summary of the method: as §2

[11] = qHTS assay to identify small molecule antagonists of the estrogen receptor alpha (ER-alpha) signaling pathway using the BG1 cell line in the presence of 0.1 nM 17-beta-estradiol - cell viability counter screen (AID 1259241); also: nearly all actives have a fitted effect of over 40% in size
Summary of the method: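 Estradiol-stimulated (0.1 nM) VM7Luc4E2 cells exposed to compounds 22 hr; viability measured by fluorescence of cleaved CellTiter-Fluor substrate after 30 min.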

[12] = qHTS assay to identify small molecule antagonists of the androgen receptor (AR) signaling pathway using the MDA cell line in the presence of 0.5 nM R1881 - cell viability counter screen (AID 1259242); also: nearly all actives have a fitted effect of over 45% in size
Summary of the method: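 Viability of MDA-kb2 cells was multiplexed with the luciferase AR readout; after 16 hr with compounds and R1881 at 0.5 nM final, CellTiter-Fluor fluorescence was recorded.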

[13] = target: Estrogen receptor (Homo sapiens) (UniProt P03372); assay: qHTS assay to identify small molecule antagonists of the estrogen receptor alpha (ER-alpha) signaling pathway using the BG1 cell line in the presence of 0.1 nM 17-beta-estradiol (AID 1259244); also: nearly all actives have a fitted effect of over 50% in size
Sequence of Estrogen receptor (Homo sapiens) (P03372 whole entry, looked up): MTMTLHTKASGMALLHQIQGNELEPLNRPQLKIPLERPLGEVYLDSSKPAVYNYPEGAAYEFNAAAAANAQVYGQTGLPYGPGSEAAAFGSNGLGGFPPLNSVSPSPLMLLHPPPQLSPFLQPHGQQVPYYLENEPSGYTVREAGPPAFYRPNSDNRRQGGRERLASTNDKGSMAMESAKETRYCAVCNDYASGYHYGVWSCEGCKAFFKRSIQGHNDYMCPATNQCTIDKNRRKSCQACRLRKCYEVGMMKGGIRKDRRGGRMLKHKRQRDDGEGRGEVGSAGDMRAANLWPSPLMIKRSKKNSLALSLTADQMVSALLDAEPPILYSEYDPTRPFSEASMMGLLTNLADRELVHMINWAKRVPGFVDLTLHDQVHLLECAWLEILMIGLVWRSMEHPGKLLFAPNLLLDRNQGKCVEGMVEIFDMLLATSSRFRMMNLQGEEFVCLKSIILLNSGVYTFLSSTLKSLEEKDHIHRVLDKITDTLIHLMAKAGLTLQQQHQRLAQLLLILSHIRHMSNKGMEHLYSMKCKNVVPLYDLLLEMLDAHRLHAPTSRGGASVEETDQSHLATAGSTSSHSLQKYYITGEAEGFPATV
Summary of the method: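 Estradiol at 0.1 nM (final) stimulates the endogenous ER-alpha of VM7Luc4E2 cells carrying an ERE-driven luciferase; compounds are co-incubated 22 h at 37C and luciferase output quantified by luminescence.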

[14] = qHTS assay to identify small molecule HDAC inhibitors (AID 1259364);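 also: wild-type HCT-116 cells with endogenous class I/II HDAC activity; top concentration of the series differs between compounds; nearly all actives have a fitted effect of over 45% in size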
Summary of the method: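 Read-out: luminescence of HDAC-Glo I/II reagent, 30 min RT, reflecting class I/II deacetylase activity in whole HCT-116 cells pre-exposed 2 h to DMSO-dissolved compounds.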

[15] = qHTS assay to identify small molecule HDAC inhibitors - cell viability counter screen (AID 1259365)
Summary of the method: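 After overnight seeding at 1,500 cells per well, wild-type HCT-116 cultures took up compounds in DMSO for 2hr at 37 C. Viable cell content came from luminescence with CellTiter-Glo.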

[16] = qHTS assay to identify small molecule antagonists of the sonic hedgehog signaling (Shh) pathway - cell viability counter screen (AID 1259367); also: nearly all actives have a fitted effect of over 55% in size
Summary of the method: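 After a 4 hr settling period, 3T3 Gli1-Luc cells were treated with DMSO-dissolved chemicals and conditioned medium, kept 24 hr at 37C in 5% CO2, and assayed for viability by CellTiter-Fluor fluorescence following 1 hr reagent incubation.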

[17] = qHTS assay to identify small molecule agonists of the sonic hedgehog signaling (Shh) pathway (AID 1259368; calls by dose curve;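 also: NIH/3T3-derived 3T3Gli1-Luc cells carrying a stable Gli1-driven firefly luciferase reporter; series mostly up to about 92 µM; nearly all actives have a fitted effect of over 15% in size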)
Summary of the method: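 A Gli1 transcriptional response element controlled firefly luciferase in 3T3Gli1-Luc cells. Compounds and a positive control were added 4 hr after plating, and cells were incubated a further 24 hr at 37 C before luminescence detection.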

[18] = qHTS assay to identify small molecule agonists of the sonic hedgehog signaling (Shh) pathway - cell viability counter screen (AID 1259366); also: nearly all actives have a fitted effect of over 50% in size
Summary of the method: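 Same-well cytotoxicity read. Gli1-Luc reporter 3T3 cells; compounds 24hr, 37C/5% CO2; CellTiter-Fluor fluorescence.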

[19] = qHTS assay to identify small molecule phospholipidosis (PLD) inducers (AID 1259344; active = well fitted curve in the direction sought with a large enough effect; an effect the other way counts as inactive or inconclusive)
Summary of the method: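 HepG2 cells grown on collagen I take up LipidTOX Red while exposed to compound for 24 h; after fixation they are imaged at 20x and pit metrics are extracted.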

[20] = target: Androgen receptor (Homo sapiens) (UniProt P10275); assay: qHTS assay to identify small molecule antagonists of the androgen receptor (AR) signaling pathway using the MDA cell line in the presence of 0.5 nM R1881 (AID 1259243)
Sequence of Androgen receptor (Homo sapiens) (P10275 whole entry, looked up): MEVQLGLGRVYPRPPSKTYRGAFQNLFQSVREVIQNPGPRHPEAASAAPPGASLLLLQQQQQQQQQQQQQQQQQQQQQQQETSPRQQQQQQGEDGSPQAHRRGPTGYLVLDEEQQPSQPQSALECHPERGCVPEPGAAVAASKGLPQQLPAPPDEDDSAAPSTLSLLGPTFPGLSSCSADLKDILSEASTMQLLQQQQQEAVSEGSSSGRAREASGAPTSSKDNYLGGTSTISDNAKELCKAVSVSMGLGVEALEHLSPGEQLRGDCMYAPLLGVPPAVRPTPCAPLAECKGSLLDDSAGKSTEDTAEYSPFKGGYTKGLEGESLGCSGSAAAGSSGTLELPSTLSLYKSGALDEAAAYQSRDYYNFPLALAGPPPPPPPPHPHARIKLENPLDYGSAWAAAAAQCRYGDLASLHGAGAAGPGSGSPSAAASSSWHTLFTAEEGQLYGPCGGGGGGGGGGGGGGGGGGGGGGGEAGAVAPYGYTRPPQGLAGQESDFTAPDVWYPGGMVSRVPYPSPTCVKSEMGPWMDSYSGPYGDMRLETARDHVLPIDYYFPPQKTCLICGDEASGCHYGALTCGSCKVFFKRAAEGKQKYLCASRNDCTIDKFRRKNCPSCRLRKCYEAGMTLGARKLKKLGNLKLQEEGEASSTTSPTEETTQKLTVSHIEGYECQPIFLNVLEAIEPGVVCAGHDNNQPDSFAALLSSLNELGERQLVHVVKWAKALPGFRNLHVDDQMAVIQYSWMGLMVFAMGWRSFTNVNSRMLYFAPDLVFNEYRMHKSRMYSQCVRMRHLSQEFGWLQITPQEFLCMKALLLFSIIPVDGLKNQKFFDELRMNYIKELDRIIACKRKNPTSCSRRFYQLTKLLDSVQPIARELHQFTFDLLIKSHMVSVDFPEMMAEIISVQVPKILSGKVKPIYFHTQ
Summary of the method: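 Reporter cells cultured without CO2 receive test chemicals, then 0.5 nM R1881 final; after 16 hr at 37C, ONE-Glo is added and light output recorded.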

Row | SMILES | Potency [1] | Potency [2] | Potency [3] | Potency [4] | outcome [5] | Potency [6] | Potency [7] | Potency [8] | Potency [9] | Potency [10] | Potency [11] | outcome [12] | Potency [13] | Potency [14] | outcome [15] | Potency [16] | Potency [17] | Potency [18] | outcome [19] | Potency [20]
1 | CC(C)OC(C)C | inactive | inactive | inactive | inactive | inactive | inactive | inactive | inactive | inactive | inactive | inactive | inactive | inactive | inactive | inactive | inactive | inactive |  |  | 
2 | C=CC1CO1 (configuration not stated) | inactive | inactive | inactive | inactive | inactive | inactive | inactive | inactive | inactive | inactive | inactive | inactive |  | inactive | inactive | inactive | inactive | inactive |  | 
3 | Cc1ccc(C=O)s1 | 43.6 µM (active) | 43.6 µM (active) | 38.9 µM (active) | 43.6 µM (active) | inactive | inactive | inactive | 38.9 µM (active) | inactive | 38.9 µM (active) | inactive | inactive |  | inactive | inactive | inactive | inactive | inactive |  | 
4 | O=C(O)[C@@H](O)[C@H](O)[C@H](O)[C@@H](O)C(=O)O | inactive | inactive | inactive | inactive | inactive | inactive | inactive | inactive | inactive | inactive | inactive | inactive |  | inactive | inactive | inactive | inactive | inactive | inactive | 
5 | CC(=O)N(CC(O)CN(C(C)=O)c1c(I)c(C(=O)NCC(O)CO)c(I)c(C(=O)NCC(O)CO)c1I)c1c(I)c(C(=O)NCC(O)CO)c(I)c(C(=O)NCC(O)CO)c1I (configuration not stated) | inactive | inactive | inactive | inactive | inactive | inactive | inactive | inactive | inactive | inactive |  | inactive | inactive | inactive | inactive | inactive | inactive | inactive | inactive | 
6 | O=C(Cl)c1cccc([N+](=O)[O-])c1 | inactive | inactive | inactive | inactive | inactive | inactive | inactive | inactive | inactive | inactive | inactive | inactive | inactive | inactive | inactive | inactive | inactive |  |  | 
7 | Cc1ccc(C)c(N)c1 | inactive | inactive | inactive | inactive | inactive | inactive | inactive | inactive | inactive | inactive | inactive | inactive | inactive | inactive | inactive |  | inactive | inactive |  | 
8 | CCCOc1ccc2c(c1)CC[C@@H]1[C@@H]2CC[C@]2(C)C(OC)CC[C@@H]12 (some centres not stated) | inactive | inactive | inactive | inactive | inactive | inactive | inactive | inactive | inactive | inactive |  | inactive | inactive | inactive | inactive | inactive | inactive |  |  | 13.3 µM (active)
9 | O=C1CCCc2ccccc21 | inactive | inactive | inactive | inactive | inactive | inactive | inactive | inactive | inactive | inactive | inactive | inactive | inactive | inactive | inactive |  | inactive | inactive |  | 
10 | O=[N+]([O-])c1nccn1CO[C@@H](CO)[C@H](O)CO | inactive | inactive | inactive | inactive | inactive | inactive | inactive | inactive | inactive | inactive | inactive | inactive |  | inactive | inactive | inactive | inactive | inactive | inactive | 
11 | CC(C)NCC(O)COc1ccc(CCOCC2CC2)cc1 (configuration not stated) | inactive | inactive | inactive | inactive | inactive | inactive | inactive | inactive | inactive | inactive | inactive | inactive |  | inactive | inactive |  | inactive | inactive | inactive | 
12 | CCCCNC(=S)NCCCC | inactive | inactive | inactive | inactive | inactive | inactive | inactive | inactive | inactive | inactive | inactive | inactive | inactive | inactive | inactive | inactive |  |  |  | 
13 | C=CCCC=C | inactive | inactive | inactive | inactive | inactive | inactive | inactive | inactive | inactive | inactive | inactive | inactive |  | inactive | inactive |  | inactive | inactive |  | 
14 | Nc1ccc2ccccc2c1S(=O)(=O)O | inactive | inactive | inactive | inactive | inactive | inactive | inactive | inactive | inactive | inactive | inactive | inactive |  | inactive | inactive | inactive |  |  |  | 
